Measurements taken from PubChem BioAssay (NCATS).
Records with an inconclusive call do not appear. Calls of active or inactive are those of the source. Calls follow the shape of the dose curve; as a rule, active = well fitted curve in the direction sought with a large enough effect; inconclusive = small, poorly fitted or top-dose-only effect, or another doubt; inactive = no such curve, though single readings can be large; an effect the other way counts as inactive or inconclusive.

Columns and labels:
[1] = Quantitative High-Throughput drug screen in 47 multiple myeloma cell lines against the NCATS MIPE library collection: JIM1_ECACC cell viability assay (AID 1918964; also: potency is read from the fitted curve at half-maximal effect)
Procedure, shortened: (§1)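 Primary qHTS used for cherry-picking: cells at 500/well, library compounds for 48 h (37C, 5% CO2), luminescent ATP assay.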

[2] = Quantitative High-Throughput drug screen in 47 multiple myeloma cell lines against the NCATS MIPE library collection: H1112_PLB cell viability assay (AID 1918967; also: nearly all actives have a fitted effect of over 30% in size; also: potency is read from the fitted curve at half-maximal effect)
Procedure, shortened: as §1

[3] = Quantitative High-Throughput drug screen in 47 multiple myeloma cell lines against the NCATS MIPE library collection: Karpas25_ECACC cell viability assay (AID 1918968; also: nearly all actives have a fitted effect of over 35% in size; also: potency is read from the fitted curve at half-maximal effect)
Procedure, shortened: as §1

[4] = Quantitative High-Throughput drug screen in 47 multiple myeloma cell lines against the NCATS MIPE library collection: KMS12BM_JCRB cell viability assay (AID 1918971); also: nearly all actives have a fitted effect of over 35% in size; also: potency is read from the fitted curve at half-maximal effect
Procedure, shortened: (§2)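 Luminescent ATP measurement with CellTiter-Glo gives viability, scaled between DMSO-only wells (100%) and media-only wells (0%). Cells, 500 per well, faced library compounds for 48 hours at 37C.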

[5] = Quantitative High-Throughput drug screen in 47 multiple myeloma cell lines against the NCATS MIPE library collection: KMS12PE_JCRB cell viability assay (AID 1918972); also: nearly all actives have a fitted effect of over 30% in size; also: potency is read from the fitted curve at half-maximal effect; as to viability: series mostly up to about 46 µM
Procedure, shortened: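 Viability readout: CellTiter-Glo luminescence following 5 min room-temperature incubation with reagent. Prior exposure: 48 h, 37C, humidified 5% CO2, 500 cells per well.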

[6] = Quantitative High-Throughput drug screen in 47 multiple myeloma cell lines against the NCATS MIPE library collection: KMS26_JCRB cell viability assay (AID 1918975); also: nearly all actives have a fitted effect of over 45% in size; also: potency is read from the fitted curve at half-maximal effect
Procedure, shortened: as §2

[7] = Quantitative High-Throughput drug screen in 47 multiple myeloma cell lines against the NCATS MIPE library collection: NCIH929_DSMZ cell viability assay (AID 1918978); also: nearly all actives have a fitted effect of over 35% in size; also: potency is read from the fitted curve at half-maximal effect
Procedure, shortened: (§3)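 Cells were exposed to library compounds for 48 hours, after which ATP was measured by CellTiter-Glo. Signal was taken as median relative luminescence units.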

[8] = Quantitative High-Throughput drug screen in 47 multiple myeloma cell lines against the NCATS MIPE library collection: MM1S_ATCC cell viability assay (AID 1918980); also: nearly all actives have a fitted effect of over 45% in size; also: potency is read from the fitted curve at half-maximal effect
Procedure, shortened: as §3

[9] = Quantitative High-Throughput drug screen in 47 multiple myeloma cell lines against the NCATS MIPE library collection: L363_DSMZ cell viability assay (AID 1918984); also: nearly all actives have a fitted effect of over 40% in size
Procedure, shortened: as §3

[10] = Quantitative High-Throughput drug screen in 47 multiple myeloma cell lines against the NCATS MIPE library collection: KMS27_JCRB cell viability assay (AID 1918970); also: nearly all actives have a fitted effect of over 30% in size; also: potency is read from the fitted curve at half-maximal effect
Procedure, shortened: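 Myeloma cells (500 per well) were exposed to MIPE 4.0 compounds for 48 h at 37 °C, 5% CO2; viability was read as ATP luminescence with CellTiter-Glo, normalized to DMSO-only (100%) and media-only (0%) wells.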

[11] = Quantitative High-Throughput drug screen in 47 multiple myeloma cell lines against the NCATS MIPE library collection: MMM1_PLB cell viability assay (AID 1918976); also: potency is read from the fitted curve at half-maximal effect; nearly all actives have a fitted effect of over 35% in size
Procedure, shortened: as §3

[12] = Quantitative High-Throughput drug screen in 47 multiple myeloma cell lines against the NCATS MIPE library collection: MOLP8_DSMZ cell viability assay (AID 1918977); also: nearly all actives have a fitted effect of over 45% in size
Procedure, shortened: as §3

[13] = Quantitative High-Throughput drug screen in 47 multiple myeloma cell lines against the NCATS MIPE library collection: MM1R_ATCC cell viability assay (AID 1918981); also: nearly all actives have a fitted effect of over 35% in size; also: potency is read from the fitted curve at half-maximal effect
Procedure, shortened: as §3

[14] = Quantitative High-Throughput drug screen in 47 multiple myeloma cell lines against the NCATS MIPE library collection: KMS28PE_JCRB cell viability assay (AID 1918983); also: nearly all actives have a fitted effect of over 35% in size; also: potency is read from the fitted curve at half-maximal effect
Procedure, shortened: as §3

[15] = Quantitative High-Throughput drug screen in 47 multiple myeloma cell lines against the NCATS MIPE library collection: LP1_DSMZ cell viability assay (AID 1918982); also: nearly all actives have a fitted effect of over 35% in size
Procedure, shortened: as §3

[16] = Quantitative High-Throughput drug screen in 47 multiple myeloma cell lines against the NCATS MIPE library collection: OCIMY1_PLB cell viability assay (AID 1918979)
Procedure, shortened: as §3

[17] = Quantitative High-Throughput drug screen in 47 multiple myeloma cell lines against the NCATS MIPE library collection: KMS20_JCRB cell viability assay (AID 1918973); also: potency is read from the fitted curve at half-maximal effect; nearly all actives have a fitted effect of over 45% in size
Procedure, shortened: as §1

Measured: Potency

CCOC(=O)N1CCC(=C2c3ccc(Cl)cc3CCc3cccnc32)CC1
inactive: [1] | [2] | [3] | [5] | [9]
active: [4] 23.5 µM | [6] 18.7 µM | [7] 7.43 µM | [8] 29.6 µM

Cc1cc(-c2ccc(CC(=O)Nc3ccc(-c4cccnc4)cc3)cc2)ccn1
inactive: [12] | [8] | [13]
active: [1] 20.9 µM | [2] 18.7 µM | [3] 18.7 µM | [10] 16.6 µM | [5] 14.8 µM | [11] 20.9 µM | [7] 23.5 µM | [14] 13.2 µM

O=c1[nH]c(-c2ccc(C(F)(F)F)cc2)nc2c1CSCC2
inactive: [1] | [10] | [5] | [12] | [14] | [9]
active: [3] 18.7 µM | [6] 3.72 µM | [11] 7.43 µM | [7] 18.7 µM | [8] 18.7 µM

O=C1CCc2cc(OCCCCc3nnnn3C3CCCCC3)ccc2N1
inactive: [1] | [10] | [5] | [6] | [13] | [15] | [14] | [9]

O=C(Nc1nc2ccccc2n1CCN1CCOCC1)c1cccc([N+](=O)[O-])c1
active: [1] 5.26 µM | [10] 7.43 µM | [6] 29.6 µM | [8] 9.35 µM | [13] 18.7 µM
inactive: [2] | [3]

CCCC(CCC)C(=O)O
not listed: [2] | [3] | [8] | [9] | [11] | [17]
inactive: all other assays above

O=S(=O)(N=Cc1c(O)ccc2ccccc12)c1cccs1
active: [2] 16.6 µM | [3] 1.05 µM | [17] 0.833 µM | [6] 16.6 µM | [7] 4.69 µM | [8] 0.0209 µM
inactive: [1] | [13] | [15]

NC[C@H](O)c1ccc(O)c(O)c1
active: [8] 23.5 µM | [13] 5.9 µM | [14] 18.7 µM
inactive: [1] | [2] | [10] | [5] | [7] | [16] | [15]

Cc1c(CCOc2ccc(C(=O)O)cc2)c2cc(Cl)ccc2n1C(c1ccccc1)c1ccccc1
active: [3] 20.9 µM | [4] 16.6 µM | [11] 14.8 µM | [8] 9.35 µM | [13] 11.8 µM | [14] 23.5 µM
inactive: [1] | [2] | [5] | [7] | [16]
